The values that follow come from PubChem BioAssay (NCATS).

Records with an inconclusive call do not appear. Entries that show only a call come without a potency. The source made the active and inactive calls. Calls follow the shape of the full dose curve.

The nature of the assay: Cytotoxicity counterscreen for inhibitors of SARS-CoV-2 cell entry (AID 1645845). Also: nearly all actives have a fitted effect of over 50% in size. The following applies: cell viability (SARS-CoV-2 entry assay cells); series mostly up to 57.1 µM. In outline: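 48 h compound treatment (after 1 h preincubation), HEK293-ACE2 cells, 37 C/5% CO2; ATP luminescence endpoint; normalized to cell wells and media blanks.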
On the technique in general: A counterscreen serves to expose hits that act by an unwanted route or on another target.
`COc1cc(N2CCN(C)CC2)ccc1Nc1nccc(-c2cn(C)c3cnccc23)n1`: the Potency result was “inactive”.
As to `c1ccc(-c2cc(CCC3CCNCC3)c3ccccc3n2)cc1`, the Potency entry is “inactive”.
To `O=C(O)c1ccc(CCCc2ccc(OCCc3ccc(F)cc3)cc2)o1` belongs “inactive”; to `Cn1c(NC[C@@H](N)Cc2ccccc2)nc(-c2ccncc2)c(-c2ccc3ccccc3c2)c1=O`, “inactive”; to `CC(=O)O/N=C1\C(=O)N(Cc2cc(Cl)ccc2Cl)c2ccc(Cl)cc21`, “inactive”.
To `O=C1NC(=O)/C(=C\c2ccc(-c3ccc(F)cc3)o2)S1` belongs “inactive”; to `CC(C)C[C@H](NC(=O)[C@H](Cc1ccccc1)NC(=O)OCc1ccccc1)C(=O)C=O`, “inactive”; to `Nc1nc(Nc2ccc3c(c2)CC[C@@H](N2CCCC2)CC3)nn1-c1cc2c(nn1)-c1ccccc1CCC2`, “inactive”.
